HGIII-sPLA2 inh: Blocks human group III sPLA2 activity | QFRET BODIPY PC-A2 liposome hydrolysis, fluorescence | inhibition, % at 12.2 µM | hit rate 0.56% among 370,000 | AID 743126;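 active means inhibition above mean plus 3 SD of compounds lying within the high and low control bounds, cut at about 19% in these data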;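 further: 0% = median of test compound wells and 100% = no enzyme DMSO wells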
Target sequence (Q9NZ20 whole entry, looked up): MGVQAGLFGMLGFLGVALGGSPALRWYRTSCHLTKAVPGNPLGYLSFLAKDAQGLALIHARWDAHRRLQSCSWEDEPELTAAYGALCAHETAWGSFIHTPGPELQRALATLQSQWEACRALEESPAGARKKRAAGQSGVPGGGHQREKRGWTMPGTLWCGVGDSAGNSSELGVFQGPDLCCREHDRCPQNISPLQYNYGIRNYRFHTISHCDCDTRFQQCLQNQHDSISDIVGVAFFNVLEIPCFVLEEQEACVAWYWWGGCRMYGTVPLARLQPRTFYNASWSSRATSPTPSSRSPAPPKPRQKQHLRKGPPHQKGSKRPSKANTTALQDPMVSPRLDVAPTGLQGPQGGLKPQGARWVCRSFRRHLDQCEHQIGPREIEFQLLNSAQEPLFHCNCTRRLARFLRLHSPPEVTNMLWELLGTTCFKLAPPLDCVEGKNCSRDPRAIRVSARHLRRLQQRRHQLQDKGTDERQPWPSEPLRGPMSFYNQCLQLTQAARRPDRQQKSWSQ
FAS TE block: FAS thioesterase (human) inhibition; recombinant FAS-TE, OMFH fluorogenic substrate, fluorescence endpoint; inhibition, % at 15 µM; P49327; hit rate 0.67% among 360,000;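 active means compounds whose normalised, plate-corrected inhibition of enzyme fluorescence in the single-dose primary screen is 50% or more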;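 further: 0% = DMSO with enzyme and 100% = substrate without enzyme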
ADAM10 inh: ADAM10 inhibition, QFRET primary screen; recombinant ADAM10, EDANS/DABCYL FRET peptide cleavage, 3 h; inhibition, % at 7 µM; hit rate 0.62% among 370,000; O14672;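 active means inhibition above a per-campaign cutoff equal to the mean of compounds falling between control-based bounds plus 3 SD, cut at about 20% in these data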;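 further: 0% = DMSO wells while the 100% control is not disclosed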
NR3A LBD binder: modulators (binders) of human NR3A ligand-binding domain. hit rate 2.5% among 340,000. Tm shift relative to glycine control, % at 25 µM. NR3A LBD differential scanning fluorimetry, Tm shift; 0% = protein alone, 100% = glycine-bound protein;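 active means melting temperature shift of at least 10% of the positive control shift, at one fixed dose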
ADAM17 inh: ADAM17 inhibition, QFRET primary screen; AID 720648; recombinant ADAM17, EDANS/DABCYL FRET peptide cleavage; inhibition, % at 6.95 µM; hit rate 0.83% among 370,000;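 active means inhibition above the mean of compounds lying between control limits plus 3 SD, set per campaign, cut at about 8.5% in these data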;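 further: 0% = DMSO-only wells as the low control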
ADAM10 confirm: confirmation of inhibitors of human ADAM10. shares compounds with ADAM10 inh. ADAM10 QFRET peptide cleavage, EDANS fluorescence. AID 743208. inhibition, % at 6.95 µM. hit rate 1% among 2,100;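 active means inhibition above about 20% chosen separately for each screening run, limit read from the data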;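 further: 0% = DMSO wells and 100% = marimastat wells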
ADAM17 counter: counter-screen for ADAM10 exosite inhibitors: inhibitors of human ADAM17. shares compounds with ADAM10 inh. ADAM17 QFRET peptide cleavage, EDANS fluorescence. inhibition, % at 6.95 µM. hit rate 0.5% among 2,100;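 active means mean triplicate inhibition above the solvent-only control wells' mean plus 3 SD, cut at about 12% in these data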;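 further: 0% = DMSO wells and 100% = marimastat wells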
ADAM10 ctr: counter-screen for ADAM17 exosite inhibitors: inhibitors of human ADAM10. shares compounds with ADAM17 inh. recombinant ADAM10, EDANS/DABCYL FRET peptide cleavage, 3 h. inhibition, % at 6.95 µM. hit rate 47% among 2,900. AID 743256;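 active means mean inhibition over the triplicate runs exceeds the activity threshold set in the earlier primary screen, cut at about 20% in these data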;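 further: 0% = DMSO wells and 100% = marimastat wells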
ADAM17 confirm: human ADAM17 inhibition, confirmation | shares compounds with ADAM17 inh | recombinant ADAM17, EDANS/DABCYL QFRET peptide cleavage | inhibition, % at 6.95 µM | hit rate 65% among 2,900 | AID 743257;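 active means mean inhibition across replicates above the hit cutoff set in the primary screen, cut at about 8.5% in these data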;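 further: 0% = DMSO wells and 100% = marimastat wells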
An asterisk follows results filed as active; x = no result shown. This is a sample that favours compounds with a hit; in the whole collection about 4.3% have one here.

SMILES	HGIII-sPLA2 inh	FAS TE block	ADAM10 inh	NR3A LBD binder	ADAM17 inh	ADAM10 confirm	ADAM17 counter	ADAM10 ctr	ADAM17 confirm
CCOC(=O)CCc1cccc2c1CCC2=O	-2	-6	6	1	-4	x	x	x	x
Cn1c(SCC(=O)Nc2ccccc2-c2ccccc2)nnc1-c1ccccc1	8	x	-10	x	1	x	x	x	x
CCCCOCCCNC(=O)C[C@@H]1C(=O)N2CCCC3=C2[C@@]1(C(=O)OC)CCCC3	3	x	-2	x	-1	x	x	x	x
Cc1ccccc1-c1cc(C(=O)NCc2ccc(OC(F)(F)F)cc2)n(CC2CC(c3cccnc3)=NO2)n1 (configuration not stated)	-21	19	21*	-5	10*	5	3	25*	13*
COc1ccc(NC(=O)Nc2ccc3c(c2)C(=O)N([C@H](C)CO)C[C@H](C)[C@@H](CN(C)C(=O)Nc2ccc(C(F)(F)F)cc2)O3)cc1	-9	14	32*	4	16*	5	0	21*	12*
C=CCOC(=O)C1=C[C@H](c2coc3ccccc3c2=O)C[C@H](OCc2ccc(CO)cc2)O1	-6	2	-5	-1	-4	x	x	x	x
O=C(NCC1COc2ccccc2O1)c1cccc(S(=O)(=O)N2CCN(c3ccccc3)CC2)c1 (configuration not stated)	-10	34	21*	7	9.9*	6	2	13	13*
CSc1ccc(OCC(=O)Nc2ccc(N3CCOCC3)c(Cl)c2)cc1	-7	0	-9	-10	-2	x	x	x	x
Cc1nn(Cc2c(F)c(F)c(F)c(F)c2F)c(C)c1NC(=O)c1ccc(COc2ccc(Cl)cc2Cl)o1	-21	39	25*	1	11*	5	2	45*	19*
COc1cccc(CNC(=O)CCCN2C(=O)COc3ccc(C)cc32)c1OC	-3	x	-8	x	3	x	x	x	x
Cc1cc(C)c(C2=NOC3c4ccccc4OCC23)c(C)c1 (configuration not stated)	-2	x	2	x	-2	x	x	x	x
COc1cc(/C=N/NC(=O)c2ccc(CN3c4cccc5cccc(c45)S3(=O)=O)cc2)cc(OC)c1O	-1	6	-129	2	-47	x	x	x	x
Cc1[nH]n(-c2ccccc2)c(=O)c1/C=N/NC(=O)c1cccc([N+](=O)[O-])c1	1	30	-5	-2	-2	x	x	x	x
O=C(CSc1nnc(-c2ccc(Cl)cc2)n1-c1ccccc1)NN=Cc1c[nH]c2ccccc12	-11	x	29*	x	16*	8	2	42*	18*
CCCCS(=O)(=O)N1CCCc2nc(-c3ccccc3)ccc21	2	x	-2	x	1	x	x	x	x
COc1ccc2nc(NC(=O)C3CCCN3S(=O)(=O)c3ccc(C)cc3)sc2c1 (configuration not stated)	-29	21	22*	-14	8.6*	0	1	13	8
COc1cccc(C(O)c2nc(-c3ccc(F)cc3OC)cs2)c1 (configuration not stated)	-21	8	30*	x	11*	3	1	11	8.8*
COc1ccc(N2CCC(CNC(=S)Nc3cccc(OC)c3)C2)cc1 (configuration not stated)	15	x	20*	x	8.8*	3	1	11	11*
COc1ccc(NC(=O)C2(C)Cc3c(-c4cccc(C(F)(F)F)c4)ccnc3O2)cn1 (configuration not stated)	-17	18	26*	x	12*	1	0	16	12*

Assay outcomes as filed in PubChem BioAssay.
